Bioassay records deposited in PubChem BioAssay by several laboratories.
A selection: hits, their analogues and other compounds. The true share with any hit is near 0.61%.
RN4220 kill – S. aureus RN4220 growth inhibition | inhibition, % (concentration not given with the values) | 0.33% of 330,000 active | OD600, 16 h; in the data active = inhibition above about 85%;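 also: plate controls were untreated cells for no effect and reference antibiotic for full effect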
ugtP null kill – growth inhibition of S. aureus ugtP deletion strain | S. aureus RN4220 ugtP deletion, OD600 growth, 16 h | 0.54% of 330,000 active | growth inhibition, % (no concentration beside the values); in the data active = growth inhibition above about 68%;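 also: plate controls were untreated wells for no effect and antibiotic for full effect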
Mtb hypoxia inh – reduces hypoxia-regulated biosensor signal in M. tuberculosis | M. tuberculosis hypoxia-regulated fluorescent reporter, fluorescence | fluorescence inhibition, % (concentration not given with the values) | 0.1% of 300,000 active | AID 1159583; in the data active = fluorescence inhibition mostly above about 23%, no sharp cut-off; inactive = mostly below about 17%
Mtb bLac sens – beta-lactam sensitization of Mtb H37Rv; M. tuberculosis H37Rv growth with meropenem, percent inhibition; inhibition, % at 25 µM; 0.27% of 330,000 active; AID 434955; call rule not given here;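 also: growth measured after seven days incubation then overnight dye step; 0% = bacteria only wells and 100% = bacteria with antibiotic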
Starred values were filed as active, the others as inactive; ? = inconclusive; . = no result shown.

SMILES | RN4220 kill | ugtP null kill | Mtb hypoxia inh | Mtb bLac sens
Cc1oc2c(c1C(=O)NCc1cccnc1)C(=O)c1ccccc1C2=O | 91.3* | 87.7 | 19.4 | 99.9
O=C1NC(=S)S/C1=C\c1ccc2ccccc2c1 | . | . | . | 8.6
Cc1nc2ccccc2c(=O)n1N=Cc1ccccc1F | 1.8 | -0.3 | 6.9 | .
CCc1cccc2c(C(=O)COC(=O)c3ccc([N+](=O)[O-])s3)c[nH]c12 | 100.3* | 100.6* | 7.6 | 99.9
O=C(NCCc1ccc(Cl)cc1)c1ccc(CS(=O)Cc2ccc(Cl)cc2)o1 (configuration not stated) | -1.9 | 99.3* | 6.9 | 91.2
COc1ccc(C=NNC(=O)c2cc(O)c(O)c(O)c2)cc1COc1ccc(C(=O)OCC(C)C)cc1 | 26.5 | 98.7* | 5.2 | .
C=CCN(CC(=NO)c1sc(C(=O)OCC)nc1C)c1cccc(Br)c1 | -5.9 | 70.2 | 5.9 | .
Cc1nc(SCC(=O)Nc2ccc3c(c2)OCCO3)c2oc3ccccc3c2n1 | 4.5 | 90.3* | 6.5 | 34.5
O=C(NN=Cc1c[nH]c2ccccc12)c1cc(-c2cccc3ccccc23)n[nH]1 | -9.6 | -5.1 | 1.1 | .
COC(=O)c1ccc(-c2ccco2)n1Cc1nc(-c2ccc(OC)c(OC)c2)oc1C | -12.2 | 12.3 | 5.3 | -9.3
COc1ccc(OC)c(C=NNC(=O)c2ccc3nc[nH]c3c2)c1 | 1.1 | 8.2 | -4.4 | .
CC[n+]1ccccc1/C=C/c1ccc(N(C)C)cc1 | 2.4 | 6.7 | . | .
Cc1ccc(-n2c(-c3ccc(Br)cc3)c[n+]3c2CCc2ccc4cccnc4c2-3)cc1 | 99.0* | 90.1 | . | 98.7
C=CC[n+]1c(/C=C2\C=Cc3cc(C)ccc3N2CC)ccc2ccccc21 | 100.1* | 100.0* | . | 99.5
COc1cc(/C=C/c2nc3ccccc3c(=O)n2-c2ccccc2O)ccc1O | 93.0* | 99.4* | . | 9.7
COc1ccc2sc(-c3ccc(N(C)C)cc3)c(C#Cc3cncn3C)c2c1 | 77.9 | 82.1* | 23.1 | 99.6
CCOc1cc(C=NO)cc(Br)c1OC | 9.1 | 5.4 | 19.5 | .
FC(F)(F)c1cccc(NC(=S)NNC(=S)Nc2cccc(C(F)(F)F)c2)c1 | . | . | . | 99.5
CC(=NNC1=NCCN1)c1ccc(Cl)cc1 | 4.1 | 3.0 | 10.9 | .
Cc1c(Cl)sn(-c2ccc(Cl)cc2)c1=O | 100.7* | 100.7* | . | .
NC(N)=NS(=O)(=O)c1ccc(NC(=S)NC(=O)/C=C/c2ccc(F)cc2)cc1 | 2.1 | 2.3 | 5.2 | 1.4
COc1cc(NS(C)(=O)=O)ccc1Nc1c2ccccc2nc2ccccc12 | -8.5 | 99.7* | -0.5 | 2.0
COc1ccccc1OCC(=O)NN=Cc1cccc2cccnc12 | 1.6 | 2.6 | 3.0 | .
Clc1ccc(C(c2ccccc2Cl)C(Cl)Cl)cc1 (configuration not stated) | -8.7 | 93.1* | 1.0 | 3.4
COC1C=CO[C@@]2(C)Oc3c(C)c(O)c4c(O)c(c(C=NN5CCN(C)CC5)c(O)c4c3C2=O)NC(=O)C(C)=CC=CC(C)C(O)C(C)C(O)C(C)C(OC(C)=O)C1C (some centres not stated) | 97.9* | 96.8* | . | .
SMILES | RN4220 kill | ugtP null kill | Mtb hypoxia inh | Mtb bLac sens
O=C(CSc1nc2ccccc2[nH]1)N/N=C/C=C/c1ccccc1[N+](=O)[O-] | . | . | . | -5.3
CC(N)=Nc1ccc([N+](=O)[O-])cc1 | 1.5 | 2.5 | -15.5 | 3.8
CCN(CC)C(=O)COc1ccc(C(C)=NNC(=O)c2ccccc2-n2cccc2)cc1 | 0.9 | 4.7 | 5.4 | .
O=C(NN=Cc1cccc2nccnc12)c1ccccc1O | 1.0 | 1.3 | 15.7 | .
Cc1cc(N=Nc2ccccc2C(=O)O)c(C)c(C)c1O | 1.9 | 2.6 | 45.3* | -2.1
CC1CN(C(C)CO)C(=O)c2cccc(NS(=O)(=O)c3cccs3)c2OC1CN(C)C(=O)NC1CCCCC1 (configuration not stated) | 4.9 | 1.7 | 13.0 | .
CCCCCCCCCCSc1n[nH]c(N)n1 | 16.1 | 83.8* | 9.9 | 3.0
CCCC1OC(c2cc3c(cc2Cl)OCO3)OCC1CC (configuration not stated) | -1.4 | 85.1* | 1.1 | .
Cc1[nH]n2c(=O)cc(C(C)(C)C)nc2c1-c1ccccc1 | 65.3 | 95.8* | 5.7 | 97.7
CCC(=O)Oc1ccc(CC(=NO)c2ccc(O)cc2O)o1 | 13.6 | 3.8 | 1.2 | .
Cc1ncc(C[n+]2csc(CCOC(=O)CC34CC5CC(CC(C5)C3)C4)c2C)c(N)n1 | -0.8 | -3.9 | -4.4 | -1.9
COc1ccc(/C=C/C(=O)OCC(=O)NC2CCCC(C)C2C)c(OC)c1 (configuration not stated) | 0.8 | 85.1* | 23.8 | -1.3
Cc1ccc(-c2csc3nc4cc(C(N)=O)ccc4c(=O)n23)cc1 | -1.6 | 4.6 | 9.4 | -8.4
Fc1ccccc1-c1nc(-c2ccc(Cl)cc2)no1 | -2.1 | -3.4 | 2.7 | 5.1
COC1C=CO[C@@]2(C)Oc3c(C)c(O)c4c(O)c(c5c(nc6cc(C)ccn65)c4c3C2=O)NC(=O)C(C)=CC=CC(C)C(O)C(C)C(O)C(C)C(OC(C)=O)C1C (some centres not stated) | 99.4* | 99.4* | . | .
COc1ccc(/C=C\C(=O)c2c(O)ccc3c(C)cc(=O)oc23)cc1 | -7.1 | 87.1* | . | 80.9
COc1ccc(-c2nc3ccccn3c2NC2CCCCC2)cc1SC1CCCCC1 | 83.6 | 99.7* | 14.9 | 50.2
O=C1C=C(c2ccc3c(c2)OCO3)CC(c2ccc(Cl)cc2)C1 (configuration not stated) | 1.4 | -2.2 | 3.9 | .
S=C(NCc1ccncc1)Nc1ccc(Cl)c(Cl)c1 | -6.0 | -5.9 | -1.0 | 38.5
c1ccc(-c2noc(-c3ccccc3-c3ccccc3)n2)cc1 | -8.8 | 94.9* | . | 16.6
Cc1cccc(C(=O)NC(=S)Nc2ccc(N3CCOCC3)cc2)c1 | 2.0 | 86.9* | -4.3 | 0.5
Cc1nc(Nc2ccc(Cl)cc2Cl)sc1C(=O)Nc1ccccc1 | 7.9 | -27.7 | -20.3 | 95.1
O=C(O)CC1S/C(=N/N=Cc2ccc(-c3ccc(Cl)cc3[N+](=O)[O-])o2)NC1=O (configuration not stated) | 3.4 | 1.7 | 4.8 | .
COc1ccc(/C=C/C(=O)c2c(O)ccc3c(C)cc(=O)oc23)cc1 | 4.6 | 89.1* | 11.6 | 75.3
CCC(=NNC(=O)c1nnn(-c2nonc2N)c1CN(C)c1ccccc1)c1ccccc1 | -1.0 | -9.5 | -8.2 | .
SMILES | RN4220 kill | ugtP null kill | Mtb hypoxia inh | Mtb bLac sens
COc1ccc2sc(-c3ccc(N(C)C)cc3)c(C#CC(C)(C)O)c2c1 | 3.7 | 3.7 | 1.8 | .
CC(=O)N(N=Cc1ccc([N+](=O)[O-])o1)c1nc2ccccc2c(=O)n1-c1ccccc1 | 19.1 | 19.5 | 6.5 | .
O=C1NC(=S)NC1=Cc1ccc(Cl)cc1Cl | 8.8 | 11.9 | 22.9 | .
CC1(C)CC(=O)C2=C(C1)N=C1c3ccccc3C(=O)C1C2c1ccc(Cl)cc1 (configuration not stated) | 0.7 | -5.5 | . | 99.0
CCN(N=O)C(Cc1ccccc1)CN(N=O)C(Cc1ccccc1)CN(C)N=O (configuration not stated) | 9.8 | 15.1 | 18.1 | .
O=C1NC(=S)SC1=Cc1ccc(N(CCCl)CCCl)cc1 | 87.3* | 79.6 | 18.9 | .
O=C(CSc1ccc(F)cc1)N1CCC(c2nc3ccccc3s2)CC1 | -2.3 | 12.5 | . | 6.3
